# ChEMBL document CHEMBL5606458, “ASAP - ZIKV NS2B-NS3 protease fluorescence single point” (2024)
# Among all 2,700 compounds or so, about 160 (5.9%) showed an effect of 50% or more. The full list was thinned out, with strong results kept by preference.
# Target: Nonstructural protein 3 (Zika virus) (UniProt A0A024AXB9)
# [1] = PRVABC59, Concentration 198.0 uM, Number of replicates 2.0, Standard deviation 0.06482927085509294 %
# Chain of Nonstructural protein 3 (Zika virus) (A0A024AXB9 as listed by the source): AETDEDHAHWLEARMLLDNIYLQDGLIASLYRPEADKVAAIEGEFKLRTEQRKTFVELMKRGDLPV
smiles,measurement,setting,value
c1ccc2c([C@H]3CCN(C[C@H]4CCCOC4)C3)c[nH]c2c1,inhibition,"PRVABC59, Concentration 49.5 uM, Number of replicates 2.0, Standard deviation 0.2718923543168702 %",3%
same,inhibition,"PRVABC59, Concentration 99.01 uM, Number of replicates 2.0, Standard deviation 1.3138002130824364 %",7.93%
same,inhibition,"PRVABC59, Concentration 198.0 uM, Number of replicates 2.0, Standard deviation 0.8779424567170888 %",17.5%
CCn1ccnc(N2CC[C@H](c3c[nH]c4ccccc34)C2)c1=O,inhibition,"PRVABC59, Concentration 49.5 uM, Number of replicates 2.0, Standard deviation 0.8076182483405395 %",8.04%
same,inhibition,"PRVABC59, Concentration 99.01 uM, Number of replicates 2.0, Standard deviation 0.7356695318349864 %",17.6%
same,inhibition,"PRVABC59, Concentration 198.0 uM, Number of replicates 2.0, Standard deviation 0.07734519898888803 %",32.1%
OCc1cc(C2CCN(Cc3c[nH]c4ccccc34)CC2)no1,inhibition,"PRVABC59, Concentration 49.5 uM, Number of replicates 2.0, Standard deviation 0.29821086957580095 %",48.5%
same,inhibition,"PRVABC59, Concentration 99.01 uM, Number of replicates 2.0, Standard deviation 0.4460202044782944 %",64.3%
same,inhibition,"PRVABC59, Concentration 198.0 uM, Number of replicates 2.0, Standard deviation 0.7494127761974186 %",75.2%
c1ccc(C2CCN(Cc3c[nH]c4ccccc34)CC2)nc1,inhibition,"PRVABC59, Concentration 49.5 uM, Number of replicates 2.0, Standard deviation 1.1072658196883798 %",59.8%
same,inhibition,"PRVABC59, Concentration 99.01 uM, Number of replicates 2.0, Standard deviation 0.7753455634987777 %",75.2%
same,inhibition,"PRVABC59, Concentration 198.0 uM, Number of replicates 2.0, Standard deviation 0.5497459588871212 %",86%
NS(=O)(=O)c1ccc(C2CCN(Cc3c[nH]c4ccccc34)CC2)cc1,inhibition,"PRVABC59, Concentration 49.5 uM, Number of replicates 2.0, Standard deviation 0.10609946491696037 %",65%
same,inhibition,"PRVABC59, Concentration 99.01 uM, Number of replicates 2.0, Standard deviation 0.029644407368622425 %",80.2%
same,inhibition,"PRVABC59, Concentration 198.0 uM, Number of replicates 2.0, Standard deviation 0.031203503588737417 %",89.2%
c1ccc2c(CN3CCCCC3)c[nH]c2c1,inhibition,"PRVABC59, Concentration 49.5 uM, Number of replicates 2.0, Standard deviation 0.27567478108963184 %",10.6%
same,inhibition,"PRVABC59, Concentration 99.01 uM, Number of replicates 2.0, Standard deviation 0.4102311237715717 %",22.8%
same,inhibition,"PRVABC59, Concentration 198.0 uM, Number of replicates 2.0, Standard deviation 0.3445953308233743 %",38%
O=C(O)c1ccc(C2CCN(Cc3c[nH]c4ccccc34)CC2)cc1,inhibition,"PRVABC59, Concentration 49.5 uM, Number of replicates 2.0, Standard deviation 0.6949576992221913 %",10.8%
same,inhibition,"PRVABC59, Concentration 99.01 uM, Number of replicates 2.0, Standard deviation 0.3163616627681085 %",22.8%
same,inhibition,"PRVABC59, Concentration 198.0 uM, Number of replicates 2.0, Standard deviation 0.22041520507002849 %",37.7%
CCC1CCN(Cc2c[nH]c3ccccc23)CC1,inhibition,"PRVABC59, Concentration 49.5 uM, Number of replicates 2.0, Standard deviation 2.1085872748623196 %",21.4%
same,inhibition,"PRVABC59, Concentration 99.01 uM, Number of replicates 2.0, Standard deviation 0.9763502903682051 %",37.3%
same,inhibition,"PRVABC59, Concentration 198.0 uM, Number of replicates 2.0, Standard deviation 0.045944785323907715 %",55.2%
OC1CCN(Cc2c[nH]c3ccccc23)CC1,inhibition,"PRVABC59, Concentration 49.5 uM, Number of replicates 2.0, Standard deviation 2.7698787458435845 %",5.44%
same,inhibition,"PRVABC59, Concentration 99.01 uM, Number of replicates 2.0, Standard deviation 2.6829105784026894 %",11.6%
same,inhibition,"PRVABC59, Concentration 198.0 uM, Number of replicates 2.0, Standard deviation 2.633683059341965 %",21.9%
O=C1NCc2ccccc2C12CCNCC2,inhibition,"PRVABC59, Concentration 49.5 uM, Number of replicates 2.0, Standard deviation 1.3304043012280913 %",0.782%
same,inhibition,"PRVABC59, Concentration 99.01 uM, Number of replicates 2.0, Standard deviation 0.8986974193851874 %",2.65%
same,inhibition,"PRVABC59, Concentration 198.0 uM, Number of replicates 2.0, Standard deviation 5.074631109254522 %",2.34%
CCn1ccnc(N2CC[C@H](C(C)(C)C)C2)c1=O,inhibition,"PRVABC59, Concentration 49.5 uM, Number of replicates 2.0, Standard deviation 2.222905543826298 %",4.07%
same,inhibition,"PRVABC59, Concentration 99.01 uM, Number of replicates 2.0, Standard deviation 1.7617429882024038 %",10.1%
same,inhibition,"PRVABC59, Concentration 198.0 uM, Number of replicates 2.0, Standard deviation 1.0233659428190776 %",20.1%
c1ccc2c(CN3CCC(c4ccn[nH]4)CC3)c[nH]c2c1,inhibition,"PRVABC59, Concentration 49.5 uM, Number of replicates 2.0, Standard deviation 1.3620998271263447 %",41.5%
same,inhibition,"PRVABC59, Concentration 99.01 uM, Number of replicates 2.0, Standard deviation 0.5632518321987402 %",58.4%
same,inhibition,"PRVABC59, Concentration 198.0 uM, Number of replicates 2.0, Standard deviation 0.6599886276000965 %",73.5%
c1ccc2c(CN3CCC(c4cnco4)CC3)c[nH]c2c1,inhibition,"PRVABC59, Concentration 49.5 uM, Number of replicates 2.0, Standard deviation 0.1050178081967768 %",41.5%
same,inhibition,"PRVABC59, Concentration 99.01 uM, Number of replicates 2.0, Standard deviation 0.24613759530362114 %",59.4%
same,inhibition,"PRVABC59, Concentration 198.0 uM, Number of replicates 2.0, Standard deviation 0.2970051325336013 %",74.9%
COC[C@@H](C)CN1CC[C@H](c2c[nH]c3ccccc23)C1,inhibition,"PRVABC59, Concentration 49.5 uM, Number of replicates 2.0, Standard deviation 1.4380791310486918 %",4.02%
same,inhibition,"PRVABC59, Concentration 99.01 uM, Number of replicates 2.0, Standard deviation 1.4278249713933853 %",8.28%
same,inhibition,"PRVABC59, Concentration 198.0 uM, Number of replicates 2.0, Standard deviation 1.555996909462895 %",14.7%
COc1cccc(C2CCN(Cc3c[nH]c4ccccc34)CC2)c1,inhibition,"PRVABC59, Concentration 49.5 uM, Number of replicates 2.0, Standard deviation 0.042125269324456455 %",39.6%
same,inhibition,"PRVABC59, Concentration 99.01 uM, Number of replicates 2.0, Standard deviation 0.10921765735719036 %",56.3%
same,inhibition,"PRVABC59, Concentration 198.0 uM, Number of replicates 2.0, Standard deviation 0.2075162463769664 %",67.5%
c1cnc(C2CCN(Cc3c[nH]c4ccccc34)CC2)nc1,inhibition,"PRVABC59, Concentration 49.5 uM, Number of replicates 2.0, Standard deviation 0.6038611636759568 %",44.9%
same,inhibition,"PRVABC59, Concentration 99.01 uM, Number of replicates 2.0, Standard deviation 0.27239407040154384 %",62.7%
same,inhibition,"PRVABC59, Concentration 198.0 uM, Number of replicates 2.0, Standard deviation 0.2641885847586549 %",77.4%
Cn1nccc1C1CCN(Cc2c[nH]c3ccccc23)CC1,inhibition,"PRVABC59, Concentration 49.5 uM, Number of replicates 2.0, Standard deviation 1.4229504354820093 %",24.6%
same,inhibition,"PRVABC59, Concentration 99.01 uM, Number of replicates 2.0, Standard deviation 1.2388422115932054 %",38.2%
same,inhibition,"PRVABC59, Concentration 198.0 uM, Number of replicates 2.0, Standard deviation 1.0765748217775348 %",55.9%
CCc1cc(C)nc(C2CCN(Cc3c[nH]c4ccccc34)CC2)n1,inhibition,"PRVABC59, Concentration 49.5 uM, Number of replicates 2.0, Standard deviation 0.9221110052573533 %",41.8%
same,inhibition,"PRVABC59, Concentration 99.01 uM, Number of replicates 2.0, Standard deviation 1.5508934318704077 %",59.5%
same,inhibition,"PRVABC59, Concentration 198.0 uM, Number of replicates 2.0, Standard deviation 1.118702788500296 %",75.2%
N#CC1(c2ccccc2)CCN(Cc2c[nH]c3ccccc23)CC1,inhibition,"PRVABC59, Concentration 49.5 uM, Number of replicates 2.0, Standard deviation 0.4200874171769353 %",32%
same,inhibition,"PRVABC59, Concentration 99.01 uM, Number of replicates 2.0, Standard deviation 0.32673315924966934 %",34.4%
same,inhibition,[1],32.8%
c1ccc(COC2CCN(Cc3c[nH]c4ccccc34)CC2)cc1,inhibition,"PRVABC59, Concentration 49.5 uM, Number of replicates 2.0, Standard deviation 2.313702836748105 %",23.5%
same,inhibition,"PRVABC59, Concentration 99.01 uM, Number of replicates 2.0, Standard deviation 1.2274106375778986 %",39.6%
same,inhibition,"PRVABC59, Concentration 198.0 uM, Number of replicates 2.0, Standard deviation 0.262548566589399 %",58.3%
c1cncc(C2CCN(Cc3c[nH]c4ccccc34)CC2)c1,inhibition,"PRVABC59, Concentration 49.5 uM, Number of replicates 2.0, Standard deviation 0.34229175267116285 %",61.9%
same,inhibition,"PRVABC59, Concentration 99.01 uM, Number of replicates 2.0, Standard deviation 0.300803069346615 %",77.1%
same,inhibition,[1],87.7%
